The results in this text go back to PubChem BioAssay.

By inhibition is commonly meant the relative decrease from the control value, in per cent. For orientation: viability means a read-out of living cells in per cent, often relative to untreated cells.

Assay [1] in a line: polyglutamine-triggered caspase-3 activation inhibitors, cell-based (AID 1583). To be noted: polyglutamine-induced caspase-3 activation, cell assay; stronger effect = higher value;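 tested at 10 µM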.
Assay [2] in a line: suppressors of polyQ aggregation in yeast, 75Q-TubU reporter (AID 1593). To be noted: Yeast 75Q polyglutamine aggregation reporter.
The nature of assay [3]: rescue of polyQ-huntingtin neuronal dysfunction in worms, whole organism, C. elegans mechanosensory neurons, N-terminal huntingtin (AID 1599). To be noted: touch response, stronger effect = higher value.
Assay [4] in a line: inhibitors of mitochondrial cytochrome c release, biochemical, purified mitochondria (AID 1603).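 Note: mouse liver mitochondria challenged with calcium chloride; signal normalized to the plate average as 100%.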 As to conditions: stronger effect = lower value.
Assay [5] in a line: inhibitors of polyQ protein aggregation (AID 1604). As to conditions: polyglutamine-induced protein aggregation inhibition assay; stronger effect = higher value; tested at 2.5 µM.
Assay [6] is described as follows: enhancers of glutamate uptake in motor neurons, MN-1 cell line (AID 1612).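 Note: tested at 1 µM final; 0% = mean of DMSO vehicle wells on each plate; positive means more glutamate uptake than control and negative means less.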 To be noted: MN-1 motor neuron cells, stronger effect = higher value.
A short description of assay [7]: reducers of polyQ inclusions in PC12 cells, cell-based, NGF-treated PC12, GFPQ80 (AID 1614).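 Note: lower means fewer inclusions and 0 means no inclusions at all.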 To be noted: PC12 NGF-treated GFP-polyQ80 inclusion reduction.
A short description of assay [8]: suppressors of polyglutamine aggregation in yeast, 75Q-TubH (AID 1616). As to conditions: S. cerevisiae 75Q-TubH polyglutamine aggregation suppression; stronger effect = higher value.
Assay [9] in a line: liver-stage malaria parasite growth inhibition, primary screen, cell-based, HepG2, luciferase luminescence, HepG2 viability (AID 624349).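 Note: 100% = mean of DMSO negative control wells on the same plate.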 As to conditions: P. berghei liver stage in HepG2, luciferase luminescence, concentration not given here; parasite load remaining: stronger effect = lower value; viability: measured here: HepG2 viability without parasites.
Assay [10] is described as follows: differential killing of epithelial or mesenchymal cells, primary screen, imaging, PC-3E GFP, TEM4-18 mCherry, co-culture (AID 1345086;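 active = compounds killing one labelled cell type while sparing the other, by normalised counts and ratio limits, not self-fluorescent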;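 for all read-outs here: cells exposed to compound for 72 h before imaging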;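 for red/green cell ratio (normalised): normalised mesenchymal count divided by normalised epithelial count so high means epithelial killing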). As to conditions: imaging cell counts, at 1 µM; for red/green cell ratio (normalised): actives lie on both sides, counts scaled to control wells, 1 = unselective.
Assay [11] is described as follows: sensitizers of A549 cells to miR-34 induction, primary screen, imaging, A549 dox-inducible miR-34, nuclei and caspase counts (AID 1347080;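 active = compounds whose cell count with miR-34 switched on is under 0.7 times the count with it off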). As to conditions: A549 miR-34 inducible, Hoechst nuclei count, 48 h.
[12] abbreviates: measured here: epithelial PC-3E GFP cell survival.
Setting [13] is: measured here: mesenchymal TEM4-18 mCherry cell survival.
The mark [14] stands for this setting: stronger effect = lower value, cell number ratio, induced over uninduced.
[15] abbreviates: measured here: relative caspase fold change +Dox/-Dox.
Setting [16] is: measured here: total cells with miR-34 induction, stronger effect = lower value.
Where [17] appears, read: measured here: total cells without miR-34 induction.

Structures are written as SMILES. Where “and” joins values, the source holds several entries; their conditions need not be identical. Identical values can stand only once. For part of these data: Results with a measured potency or affinity are listed apart. Calls of active or inactive are those of the source. Cut-off read from the data, not from the text of the source, unless noted: active = parasite load remaining mostly below about 12% (no sharp cut-off); inactive = mostly above about 10%.

`CN(C)CCCO[C@H]1[C@@H](C(O)CO)OC2OC(C)(C)O[C@@H]21` (some centres not stated): in assay [1], the inhibition was 13.5%. In assay [2], this compound registered a score of 1.28. The compound also returned a rescue above control in assay [3] of -9.95. For the same compound, the cytochrome c release ratio in [4] turned out to be 1.02. Also, the inhibition of aggregation in [5] was 85.9%. In addition, in assay [6], the glutamate uptake change is -4%. Moreover, in [7], the inclusion score is 2. Moreover, the aggregation suppression score in [8] came to 1.2. For the same compound, the parasite load remaining in [9] was 121% (inactive) and 48% (inactive). In addition, in assay [9], the viability is 87.2% and 101%. Further, the red/green cell ratio (normalised) in assay [10] is 0.97 (inactive). For the same compound, the normalised cell number is 0.98 in assay [10] (setting [12]) and 0.95 in [10] (setting [13]). Moreover, the fold change in assay [11] (setting [14]) is 0.948 (inactive); in [11] (setting [15]) it was 2.91. Besides, the cell count in [11] (setting [16]) was 12000; in assay [11] (setting [17]) it was 12700.

As to `CC(=O)OCC(=O)[C@@]1(O)CCC2C3CCC4=CC(=O)C=CC4(C)C3[C@@H](O)C[C@@]21C` (some centres not stated), in assay [1], the inhibition amounted to 26%. Further, the score in [2] is 0.73. For the same compound, the rescue above control in [3] is -9.27. In assay [4], the cytochrome c release ratio was determined as 0.8. Further, in assay [5], the inhibition of aggregation turned out to be 51%. Moreover, in assay [6], the glutamate uptake change was found to be 16.1%. This compound also displayed an inclusion score in assay [7] of 2. For the same compound, in assay [8], the aggregation suppression score is 0.991. Moreover, in [9], the parasite load remaining is 118% (inactive) and 56% (inactive). In addition, in assay [9], the viability was 73.8% and 82.3%. In [10], the red/green cell ratio (normalised) is 1.41 (inactive). The figures for the normalised cell number in assay [10] (setting [12]) and in assay [10] (setting [13]) were 1 and 1.41, respectively. The fold change was 0.859 (inactive) in [11] (setting [14]) and 2.47 in assay [11] (setting [15]). Moreover, the cell count in assay [11] (setting [16]) is 6780; in [11] (setting [17]), 7890.

`CCC(=O)O[C@]1(C(=O)CCl)[C@@H](C)CC2C3CCC4=CC(=O)C=C[C@]4(C)[C@@]3(F)[C@@H](O)C[C@@]21C` (some centres not stated): in assay [1], the inhibition was -7.85%. For the same compound, the score in [2] is 0.96. The rescue above control in assay [3] is 0.61. For the same compound, in [4], the cytochrome c release ratio was 1.1. Besides, the inhibition of aggregation in [5] was 51%. Moreover, the glutamate uptake change in assay [6] worked out at 19.7%. This compound also yielded an inclusion score in assay [7] of 2. Also, the aggregation suppression score in assay [8] stood at 1.08. In addition, in assay [9], the parasite load remaining is 202% (inactive) and 73.8% (inactive). Also, in assay [9], the viability was 86% and 95.6%. Besides, in assay [10], the red/green cell ratio (normalised) was 1.11 (inactive). Moreover, the normalised cell number came to 1.12 in assay [10] (setting [12]) and 1.25 in assay [10] (setting [13]). For the same compound, the figures for the fold change in assay [11] (setting [14]) and in assay [11] (setting [15]) were 0.913 (inactive) and 3.26, respectively. Besides, the values for the cell count in assay [11] (setting [16]) and in [11] (setting [17]) were 7630 and 8360, respectively.

Consider `CCC[C@@H]1C[C@@H](C(=O)N[C@H]([C@H]2O[C@H](SC)[C@H](O)[C@@H](O)[C@H]2O)[C@H](C)O)N(C)C1`, for which the inhibition in assay [1] was found to be 3.68%. In [2], this compound returned a score of 1.23. Further, in assay [3], the rescue above control is 8.96. For the same compound, the cytochrome c release ratio in assay [4] stood at 0.99. In [5], this compound came in with an inhibition of aggregation of 67.6%. Also, in assay [6], the glutamate uptake change is -19.8%. In [7], this compound had an inclusion score of 2. In addition, the aggregation suppression score in assay [8] is 1.16. In addition, the parasite load remaining in assay [9] was 81.5% (inactive) and 50.6% (inactive). Also, the viability in assay [9] was 72.6% and 86.3%. Further, the red/green cell ratio (normalised) in assay [10] was 1.04 (inactive). Further, the normalised cell number in assay [10] (setting [12]) was found to be 1.09; in assay [10] (setting [13]) it was 1.13. The fold change in [11] (setting [14]) is 0.939 (inactive); in [11] (setting [15]) it was 2.92. For the same compound, the figures for the cell count in [11] (setting [16]) and in assay [11] (setting [17]) were 11900 and 12700, respectively.

`O=c1[nH]c(=O)n(C2C[C@@H](O)[C@@H](CO)O2)cc1F` (some centres not stated): the inhibition in [1] was -9.47%. Further, the score in [2] was found to be 1.23. In assay [3], this compound showed a rescue above control of -12.2. Further, in [4], the cytochrome c release ratio was found to be 0.97. In [5], this compound registered an inhibition of aggregation of 28.2%. In addition, the glutamate uptake change in [6] came out at 1.59%. The compound also registered an inclusion score in assay [7] of 2. The compound further returned an aggregation suppression score in assay [8] of 1.24. Further, the parasite load remaining in [9] is 79.5% (inactive) and 36% (inactive). Besides, in assay [9], the viability worked out at 108%. Besides, the red/green cell ratio (normalised) in assay [10] is 0.79 (inactive). Further, the normalised cell number in [10] (setting [12]) was determined as 0.79; in [10] (setting [13]), 0.62. For the same compound, the figures for the fold change in [11] (setting [14]) and in assay [11] (setting [15]) were 1.13 (inactive) and 1.5, respectively. Further, the cell count was 4220 in assay [11] (setting [16]) and 3730 in [11] (setting [17]).

Take `CO[C@@H]1[C@@H](O[C@@H]2O[C@H](C)[C@@H](O[C@H]3C[C@@](C)(O)[C@H](O)[C@H](C)O3)[C@H](N(C)C)[C@H]2O)[C@@H](CC=O)C[C@@H](C)[C@@H](O[C@H]2CC[C@H](N(C)C)[C@@H](C)O2)/C=C/C=C/C[C@H](C)OC(=O)C[C@H]1O`: in assay [1], the inhibition is 7.63%. The compound further yielded a score in assay [2] of 1.61. In assay [3], this compound came in with a rescue above control of 24.9. Further, the cytochrome c release ratio in assay [4] turned out to be 1.41. The same compound displayed an inhibition of aggregation in [5] of 50.8%. Also, in assay [6], the glutamate uptake change is -5.09%. Besides, the inclusion score in assay [7] is 2. This compound yielded an aggregation suppression score in assay [8] of 1.01. Further, the parasite load remaining in assay [9] is 143% (inactive) and 69.7% (inactive). Moreover, the viability in [9] is 83.9% and 197%. For the same compound, the red/green cell ratio (normalised) in assay [10] was 0.86 (inactive). For the same compound, the figures for the normalised cell number in assay [10] (setting [12]) and in [10] (setting [13]) were 1.23 and 1.05, respectively. The values for the fold change in [11] (setting [14]) and in assay [11] (setting [15]) were 0.795 (inactive) and 4.68, respectively. Also, the cell count stood at 10300 in [11] (setting [16]) and 12900 in [11] (setting [17]).
